Most compounds without a hit are left out; they make up all but 7.4% or so of the library.
NPC1 prom act – activates the NPC1 promoter; Huh7 NPC1 promoter luciferase reporter, 24 h; Potency, µM (titrated, usually from 9.22 µM), inactives show top-dose activation, actives largely listed as activators; hit rate 2.4% among 320,000; AID 485313; note: % of control where 0% means no effect; nearly all actives have a fitted effect of over 60% in size
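Stable NPC1-promoter luciferase Huh7 line; cpd (DMSO) 24 h, 37 °C, 5% CO2; Amplite luciferase reagent 10 min RT; luminescence readout. qHTS format.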
Luc counter – blocks Kinase-Glo luciferase, a counter-screen artifact; Q27757; Kinase-Glo luciferase, ATP luminescence, 8 min; Potency, µM (titrated, usually from 38.3 µM), for the others: at the highest dose activity change, negative = inhibition, actives largely listed as inhibitors; hit rate 0.28% among 200,000; note: % is set by controls: 0 for no effect and ±100 for the full control effect; nearly all actives have a fitted effect of over 60% in size
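Recombinant Kinase-Glo luciferase, 10 uM ATP (linear range), luciferin; imidazole pH 7.2 / KCl / MgCl2 / Tween / BSA buffer; 8 min RT; luminescence.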
SMN2 splice up – SMN2 splice variant enhancement; HEK293 SMN2-luciferase splicing reporter, luminescence, 30-36 h; Potency, µM (doses to about 46.1 µM), for the others: at the top dose activity change, positive = activation, actives largely listed as activators; hit rate 2.8% among 210,000; note: % of control where 0% means no effect; nearly all actives have a fitted effect of over 55% in size
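HEK293 cells carry an SMN2 minigene-luciferase reporter in which exon 7 inclusion puts luciferase in frame. Cells were seeded at 2000 cells/well, attached for 10-12 hours, then exposed to compounds for 30-36 hours at 37C before ONE-Glo luminescence.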
Rab9 prom act – activators of Rab9 promoter. Huh7 Rab9 promoter-luciferase reporter, luminescence, 24 h. Potency, µM (highest dose often 9.22 µM), without a hit: top-dose activation, negative = inhibition, usual class: activators. hit rate 2.8% among 320,000. AID 485297; note: % of control where 0% means no effect; nearly all actives have a fitted effect of over 60% in size
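Quantitative HTS format; Huh7 Rab9-luciferase reporter cells (1500/well) receive compound 2 h post-plating, incubate 24 h at 37 °C, then get luciferase reagent for 10 min before luminescence reading.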
FLuc modulator – counter-screen for miR-21 project: firefly luciferase inhibitors or activators | hit rate 6.9% among 360,000 | Potency, µM (doses to about 57.5 µM), for the others: at the top dose activity change, negative = inhibition, most hits filed as inhibitors | purified FLuc, Km substrates, luminescence inhibition | P08659;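 note: plate controls were vehicle for no effect and reference inhibitor for full effect; nearly all actives have a fitted effect of over 55% in size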
Target sequence (P08659 whole entry, looked up): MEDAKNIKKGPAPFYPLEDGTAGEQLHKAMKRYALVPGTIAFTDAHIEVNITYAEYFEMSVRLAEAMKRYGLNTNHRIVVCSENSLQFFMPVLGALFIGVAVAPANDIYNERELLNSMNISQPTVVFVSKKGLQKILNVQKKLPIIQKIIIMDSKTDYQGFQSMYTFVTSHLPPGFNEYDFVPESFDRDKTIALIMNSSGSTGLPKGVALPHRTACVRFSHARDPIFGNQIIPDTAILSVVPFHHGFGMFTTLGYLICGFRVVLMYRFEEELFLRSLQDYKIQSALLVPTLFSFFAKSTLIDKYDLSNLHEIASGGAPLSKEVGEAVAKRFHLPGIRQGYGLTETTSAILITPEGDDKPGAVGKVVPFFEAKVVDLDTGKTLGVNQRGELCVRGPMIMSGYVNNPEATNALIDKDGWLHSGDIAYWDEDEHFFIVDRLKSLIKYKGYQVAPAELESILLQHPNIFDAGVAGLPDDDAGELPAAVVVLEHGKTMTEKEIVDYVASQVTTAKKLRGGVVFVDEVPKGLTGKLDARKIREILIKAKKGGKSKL
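Purified P. pyralis luciferase (10nM final) with 10uM D-luciferin and 10uM ATP (Km levels) in 50mM Tris acetate pH 7.5, 10mM Mg acetate, 0.01% Tween-20, 0.05% BSA; qHTS 6-point titration, ~60 µM downward; luminescence read.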
ELG1 genotox – induces genotoxicity in HEK293T cells with luciferase-tagged ELG1. HEK293T ELG1-luciferase reporter, luminescence, 16 h. Potency, µM (titrated, usually from 46 µM), for the others: at the highest dose activity change, positive = activation, most hits filed as activators. hit rate 1.3% among 330,000. AID 504466; note: % of control where 0% means no effect; nearly all actives have a fitted effect of over 60% in size
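Reporter readout depends on ELG1 protein level, which increases with genetic stress. After 16 hr compound exposure at 37 °C, luciferase activity was quantified using ONE-Glo.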
An asterisk follows results filed as active; u = inconclusive; x = no result shown; [ ] = remark or other dose. Calls come from the whole dose curve; as a rule, active = well fitted curve in the direction sought with a large enough effect; inconclusive = small, poorly fitted or top-dose-only effect, or another doubt; inactive = no such curve, though single readings can be large; an effect the other way counts as inactive or inconclusive. Potency is the fitted concentration of half-maximal effect.

SMILES	NPC1 prom act	Luc counter	SMN2 splice up	Rab9 prom act	FLuc modulator	ELG1 genotox
O=C(NCc1cc([N+](=O)[O-])ccc1O)c1cccnc1Sc1ccccc1	2%	x	x	-3%	17µM*	-1%
Oc1[nH]c2ccccc2c1C=Nc1ccc2c(c1)OCCO2	u	x	x	1.4µM*	0.85µM*	u
NS(=O)(=O)c1ccc(-c2ccc(/C=C3\C(=O)Nc4ccccc43)o2)cc1	2%	x	x	-2%	1%	-2%
O=C1NN(c2ccccc2)C(=O)/C1=C/c1ccc(-c2ccc(C(=O)O)cc2)o1	11%	x	x	15%	21µM*	-2%
O=C(Nc1nc(-c2cc3ccccc3oc2=O)cs1)c1ccc(Br)o1	10%	-10%	28%	4%	6%	4%
COc1cccc(NC(=O)CN(C)C(=O)CNC(=O)c2ccc(Oc3ccccc3)cc2)c1	27%	x	x	u	6µM*	6%
Cc1cc(C)nc(N/N=C/c2ccc(N3CCOCC3)cc2)n1	-7%	-1%	20%	-18%	1%	-10%
COc1ccc(-c2csc(N(C)C(=O)c3ccco3)n2)cc1	u	x	x	4µM*	11µM*	u
Cn1nnnc1SCc1csc(Nc2ccccc2)n1	u	4%	1%	4µM*	u	u
COc1ccc(/C=C2\SC(=O)N(CCC(=O)N3CCN(C)CC3)C2=O)cc1	24%	x	x	18%	19µM*	9%
COC(=O)c1ccc(NC(=O)CNc2ccccc2)cc1	27%	1%	x	u	24µM*	u
Cc1ccccc1C(=O)NC1(C(F)(F)F)C(=O)Nc2c1c(=O)[nH]c(=O)n2CCc1ccccc1 (configuration not stated)	x	x	x	x	-13%	x
N#Cc1ccc(C(=O)Nc2ccc([N+](=O)[O-])cc2)c(F)c1	-3%	1%	x	5%	6%	11%
COc1ccc2nc(Nc3sc4c(c3C(N)=O)CCCC4)sc2c1	8%	0%	29%	3%	11µM*	17%
CC(C(=O)NCCC1=CCCCC1)c1ccc([N+](=O)[O-])cc1 (configuration not stated)	0%	2%	-21%	0%	1%	-7%
Cc1ccc(NC(=O)C2C(=O)N(CCO)C3(C)CC2c2ccccc2O3)cc1 (configuration not stated)	7%	1%	u	19%	-1%	10%
Cc1ccc(-n2ncc3c(NCCCN4CCOCC4)ncnc32)cc1Cl	x	x	x	x	9.5µM*	x
Cc1oc2cc3oc(=O)c(CCC(=O)NCCc4ccccc4F)c(C)c3cc2c1C	x	x	u	x	-3%	x
Cc1nc2cc(NC(=O)c3ccc(Br)s3)ccc2s1	0.4µM*	x	x	0.32µM*	0.48µM*	u
CCc1ccc(C(=O)c2cn(CC(=O)Nc3cc(C)ccc3C)c3nc(C)ccc3c2=O)cc1	x	x	x	x	-4%	x
COc1ccc(CNc2oc(-c3ccc(COc4ccc(OC)cc4)o3)nc2C#N)cc1	x	x	x	x	6%	x
COc1ccc(-c2cc(C(=O)NCc3ccco3)c3ccccc3n2)c(OC)c1	-4%	x	x	0%	u	-13%
COc1ccc(/C=C/C(=O)Nc2cc(-c3nc4ccccc4o3)ccc2OC)cc1	x	x	-8%	x	u	x
Cc1c(C(=O)NCc2cccnc2)sc2nc(-c3ccc(F)cc3)cn12	25%	-3%	-78%	16%	19µM*	u
COc1ccccc1N1CCN(C(=O)CSc2nc3ccccc3nc2Cc2ccc(F)cc2)CC1	x	x	x	x	6%	x
SMILES	NPC1 prom act	Luc counter	SMN2 splice up	Rab9 prom act	FLuc modulator	ELG1 genotox
O=C(NNC(=O)c1ccc(O)cc1O)c1ccc(-c2ccccc2)cc1	-6%	x	x	-5%	19µM*	-4%
O=C1CCCc2nc(N3CCN(C(=O)c4ccco4)CC3)ncc21	4µM*	x	x	2.5µM*	27µM*	21µM*
CC(C)Cc1nnc(NC(=O)c2ccc3c(c2)OCCO3)s1	2µM*	x	x	0.63µM*	1.9µM*	u
CCCc1cc(=O)[nH]c(SCC(=O)Nc2ccc(C)cc2)n1	-1%	-1%	8%	-1%	-9%	2%
Cc1ccc2oc(-c3ccc(C)c(NC(=O)/C=C/c4ccc(Cl)cc4)c3)nc2c1	x	x	20%	x	12µM*	x
O=C(Nc1nccs1)c1ccc(-c2ccc([N+](=O)[O-])cc2)o1	1.8µM*	-5%	13µM*	1.4µM*	6µM*	u
NC(=O)c1ccc(NC(=O)c2cccc3c2OCCCO3)cc1	-1%	x	x	-4%	6%	-4%
Cc1nc2ccc(NC(=O)Cc3cccs3)cc2s1	4µM*	-1%	u	2.5µM*	7.6µM*	u
Cc1nc(NC(=O)c2ccccc2)nc2cc3c(cc12)OCO3	u	u	u	u	17µM*	u
CCOCCCn1c(SCc2nc3ccccc3s2)nc2ccccc2c1=O	15%	-5%	-109%	16%	17µM*	-8%
O=C(NCC1CCCO1)c1ccc(COc2ccccc2Br)cc1 (configuration not stated)	1%	-1%	-10%	-6%	24µM*	2%
CCOC(=O)c1cn[nH]c1NC(=S)Nc1ccc(OC)cc1	0.28µM*	x	x	0.32µM*	0.19µM*	u
CCCN(CCC)S(=O)(=O)c1ccc(C)cc1	-2%	x	x	-4%	1%	1%
Cc1nc(-c2ccccc2)nc2sc(C(=O)c3ccc(F)cc3)c(N)c12	3%	x	x	-4%	5%	6%
CCOc1ccc(Nc2ncnc3c2nc2n3CCCCC2)cc1	x	x	x	x	-18%	x
CCN(C(=O)c1cc2cc(Br)cc(OC)c2oc1=O)c1ccccc1	x	x	5%	x	2%	x
CC(NCc1ccc2c(c1)OCO2)C(=O)N1CCc2ccccc21 (configuration not stated)	-3%	-2%	-18%	0%	2%	1%
Cc1nc2ccccn2c1C(=O)N/N=C/c1ccc2c(c1)OCO2	15%	-6%	u	21%	12µM*	u
COc1cccc(C(=O)CSc2nnc(-c3cccs3)o2)c1	-1%	0%	-2%	3%	-5%	3%
O=C(Oc1ccc(-c2csnn2)cc1)c1cccs1	-2%	x	x	7%	2.4µM*	-5%
Nc1nnc(SCc2ccc([N+](=O)[O-])cc2)s1	1%	5%	-24%	-2%	-2%	-4%
